Only some compounds are listed: those with a hit (about 6.9% of all), similar ones and a draw of the others.
BAZ2B inh: inhibitors of human BAZ2B bromodomain; Q9UIF8; AlphaScreen BAZ2B-H3K14Ac peptide displacement; Potency, µM (top dose mostly 114 µM), inactives show at the highest dose activity change, negative = inhibition, hits mostly inhibitors; actives 4.4% (n = 360,000); AID 504333; also: % is scaled to controls: 0 for no effect and ±100 for the full control effect; nearly all actives have a fitted effect of over 60% in size
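Inhibition is scored as reduced AlphaScreen emission. The BAZ2B/b-H3(5-23)K14Ac complex (50 nM each) in PBS pH 7.4, 0.01% Tween-20 meets compound (up to 110 uM) for 30 min at RT before bead addition.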
PLK1 PBD inh: blocks phosphopeptide binding to human PLK1 polo-box domain; Potency, µM, inactives show max response, negative = inhibition, usual class: inhibitors; P53350; actives 2.8% (n = 360,000); AID 720504; Plk1 PBD binding of FITC phosphopeptide, fluorescence polarization; also: series mostly up to about 57 µM; % is scaled to controls: 0 for no effect and ±100 for the full control effect; nearly all actives have a fitted effect of over 65% in size
HP1b chromo inh: HP1-beta chromodomain-methylated histone interaction inhibition; P83916; actives 0.56% (n = 390,000); AID 540317; AlphaScreen HP1-beta / biotin-H3K9me3 peptide binding; Potency, µM (highest dose often 114 µM), without a hit: top-dose activity change, negative = inhibition, most hits filed as inhibitors; also: nearly all actives have a fitted effect of over 70% in size
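AlphaScreen: HP1-beta (50 nM) preformed 30 min with biotin-H3(1-18)K9me3 peptide (50 nM) in PBS pH 7.4, 0.01% Tween-20. Compound added for 30 min at RT, then streptavidin donor/nickel chelate acceptor beads (10 ug/mL) for 30 min.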
JMJD2A Tudor inh: JMJD2A Tudor domain (human) inhibition; O75164; AlphaScreen JMJD2A-Tudor / H3K4me3 peptide binding; Potency, µM (top dose mostly 114 µM), for inactives: at the top dose activity change, negative = inhibition, most hits filed as inhibitors; actives 4.4% (n = 390,000); AID 504339; also: % is scaled to controls: 0 for no effect and ±100 for the full control effect; nearly all actives have a fitted effect of over 50% in size
VDR inhibitor: vitamin D3 receptor (human) inhibition; VDR-SRC2-3 peptide fluorescence polarization, 2 h; Potency, µM, without a hit: max response, negative = inhibition, usual class: inhibitors; actives 0.93% (n = 400,000); AID 504847; also: % is scaled to controls: 0 for no effect and ±100 for the full control effect
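Inhibition of the VDR/SRC2-3 peptide interaction is quantified by fluorescence polarization. Compounds (23 nl, pintool) incubate with the reagents for 2 hours at ambient room temperature.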
L3MBTL1 inh: blocks human L3MBTL1. Potency, µM (top dose mostly 57.1 µM), for the others: at the top dose activity, negative = inhibition, actives largely listed as inhibitors. actives 0.66% (n = 230,000). AID 485360. AlphaScreen L3MBTL1–H3K9me1 peptide binding; also: % is scaled to controls: 0 for no effect and ±100 for the full control effect; nearly all actives have a fitted effect of over 60% in size
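L3MBTL1 (50 nM) pre-complexed 30 min with biotinylated H3(1-15)K9me1 peptide (75 nM), then compounds added for 30 min at room temperature; AlphaScreen streptavidin donor/nickel chelate acceptor beads (10 ug/mL final) read after 30 min dark incubation.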
* = called active by the depositor; ? = inconclusive; . = not tested or not shown; ! = repeats disagree; [ ] = dose if it differs, or a comment. Calls follow the shape of the dose curve; as a rule, active = well fitted curve in the direction sought with a large enough effect; inconclusive = small, poorly fitted or top-dose-only effect, or another doubt; inactive = no such curve, though single readings can be large; an effect the other way counts as inactive or inconclusive. Potency is read from the fitted curve at half-maximal effect.

SMILES | BAZ2B inh | PLK1 PBD inh | HP1b chromo inh | JMJD2A Tudor inh | VDR inhibitor | L3MBTL1 inh
O=[S+]([O-])(c1c(F)cccc1F)N1CCN([S+](=O)([O-])c2cccc3nonc23)CC1 | . | . | . | -13.7% | . | .
COc1nc2ccccc2nc1CCC(=O)O | 3.6% | 29.9µM* | 5.4% | ? | -6.0% | ?
CCC(CC)C(=O)Nc1ccc2nc(SCC(=O)N3CCOCC3)sc2c1 | -4.6% | . | 21.1% | -17.5% | -4.3% | .
CC(C)=CCC/C(C)=C/CNC(=O)C[C@H]1C[C@H](C(=O)N2CCCCC2)[C@@]2(CCc3ccccc3)c3[nH]c4cc(-c5ccco5)ccc4c3CCN2C1=O | . | -0.4% | 7.5% | -34.8% | ? | 4.4%
Cc1ccc(NC(=O)c2cnc3cc(C)ccn3c2=O)c(C)c1 | 1.7% | . | 30.3% | -2.5% | 1.0% | .
Cc1ccc(-c2nc3[nH]c(=O)cc(NC(=O)c4cccs4)n3n2)cc1 | -13.2% | -12.8% | 50.8% | 0.7%[11.4 µM] | -2.7% | .
O=C(O)c1n[nH]c2c1CC(C1CCCCC1)CC2 (stereo not drawn) | 70.8µM* | -7.5% | 52.1% | -14.6% | -25.2% | -9.6%
O=c1[nH]c(/C=C\c2ccccc2F)nc(O)c1[N+](=O)[O-] | 3.5% | -6.0% | 17.1% | -30.2% | ? | -2.3%[2.29 µM]
CC(Oc1ccccc1)C(=O)N1CCC2(CC1)Oc1ccc(F)cc1C(=O)C21CC(c2ccccc2)=NO1 (stereo not drawn) | . | 21.2µM* | 5.2% | ? | ? | .
S=c1[nH]nc(-c2cc3c(s2)-c2ccccc2CC3)o1 | -29.2% | 21.2µM* | 2.6% | -19.5% | ? | 23.8%
O=C(O)CCSc1ccc([N+](=O)[O-])cc1[N+](=O)[O-] | ? | 11.9µM* | 12.6% | -19.4% | ? | 3.3%
CN(C)S(=O)(=O)c1cccc(N=c2scc(-c3ccc4c(c3)NC(=O)CO4)n2CC2CCCO2)c1 (stereo not drawn) | 50.1µM* | -5.8% | ? | ? | -1.4% | .
C#CCOCCOCCOCCNc1nc(N2CCN(C(=O)[C@H](Cc3ccc(O)cc3)n3cc([C@@H](N)C(C)CC)nn3)CC2)nc(N2CCN(C(=O)[C@H](Cc3cc4ccccc4[nH]3)n3cc([C@@H](N)CC(C)C)nn3)CC2)n1 (stereo partly drawn) | 35.5µM* | 1.0% | ? | 44.7µM* | 15.6% | -19.7%
CC(C)n1c2ccccc2c2cc([N+](=O)[O-])ccc21 | 2.0% | -2.8% | 19.9% | -10.3% | -12.0% | -1.3%
CCC1c2ccccc2C(=O)C1C(N)=O (stereo not drawn) | . | -9.4% | 37.7% | 0.7% | -0.1% | .
Cc1c(C(C)(C)C)c(C=S)n2ccccc12 | -37.6% | ? | ? | 50.1µM* | -18.3% | .
Cc1ccc(Cl)cc1NC(=S)N(C)N | -1.3% | 3.7% | 6.6% | -14.4% | -7.2% | 14.2%
CCN(CC)C(=O)CC(c1ccccc1)c1ccco1 (stereo not drawn) | 0.1% | -6.6% | 23.0% | -28.2% | 2.1% | -0.6%
COc1cc(NC(=O)c2ccc(Cl)cc2)c(OC)cc1NC(=O)CN1CCCCC1 | 39.8µM* | 29.9µM* | ? | -33.1%[11.4 µM] | -24.1% | -0.2%
Cc1ccccc1C(=O)Nc1cc2c(cc1N1CCCCC1)n(C)c(=O)n2C | 25.1µM* | . | -28.4% | ? | 17.3% | .
O=C(O)CSc1c(-c2cccs2)[nH]c2ccccc12 | 3.8% | 26.7µM* | 8.5% | ? | ? | 3.2%
O=C1OC(c2ccccc2)(c2ccccc2)N2CCN(C(=O)NCc3ccc(F)cc3)CC12 (stereo not drawn) | . | . | . | -15.0% | . | .
COc1cc(/C=C/C(=O)OCC(=O)Nc2cc(S(=O)(=O)N3CCCCC3)ccc2C)ccc1O | -24.5% | -9.8% | 6.0% | -28.9% | 4.7% | -7.1%
CCSc1ncc(/C=N/Nc2ccc([N+](=O)[O-])cc2)n1C | -8.0% | 8.8% | 2.2% | 7.5% | -1.3% | 3.3%
O=C(Cn1sc2ccccc2c1=O)NC12CC3CC(CC(C3)C1)C2 | 11.2µM* | 2.99µM* | ? | 2.82µM* | ? | .
SMILES | BAZ2B inh | PLK1 PBD inh | HP1b chromo inh | JMJD2A Tudor inh | VDR inhibitor | L3MBTL1 inh
Cn1nc(C2CC2)cc1NC(=O)C1(C)CCN1C(=O)Cc1ccc(-c2ccccc2)cc1 (stereo not drawn) | . | 0.9% | . | . | . | .
CSCC[C@H](NC(=O)[C@H](CC(C)C)NC(=O)[C@@H]1CCCN1C(=O)[C@H](Cc1ccccc1)NC(=O)[C@H](Cc1ccccc1)NC(=O)[C@H](CCC(N)=O)NC(=O)[C@H](CCC(N)=O)NC(=O)[C@@H]1CCCN1C(=O)[C@H](CCCCN)NC(=O)[C@@H]1CCCN1C(=O)[C@@H](N)CCCN=C(N)N)C(N)=O | . | . | . | . | 2.4% | .
N#Cc1ccccc1S(=O)(=O)N1CCN(Cc2cccs2)CC1 | . | -2.5% | . | . | . | .
O=C(O)C/C(=C\c1cc2c(cc1Br)OCO2)c1nc2ccccc2s1 | -12.0% | 23.8µM* | -13.2% | -7.7% | -13.0% | .
CN(C)S(=O)(=O)c1ccc(Cl)c(NC(=O)COC(=O)/C=C/c2ccco2)c1 | 56.2µM* | 14.6% | 14.3% | -19.6% | -0.2% | -19.9%
Oc1ccc(O)c2c1C1c3ccccc3C2c2ccccc21 | 39.8µM* | . | . | . | . | -11.7%
Cc1ccc(CSCCC(=O)N2CCN(c3cc(C)ccc3C)CC2)cc1 | 37.5% | . | 63.9% | -13.1% | 10.5% | .
COc1coc(C(O)C[N+](=O)[O-])cc1=O (stereo not drawn) | 4.4% | -7.4% | 50.8% | -2.1% | 1.3% | 0.0%
COCCNC(=O)CN1C(=O)COc2ccc(S(=O)(=O)N3CCOCC3)cc21 | -0.7% | . | 53.6% | 7.7% | -4.7% | .
CCOC1(OCC)N=C(N)C2(C#N)C(c3ccc(NC(C)=O)cc3)C12C#N (stereo not drawn) | 79.4µM* | -7.6% | 11.7% | ? | -1.4% | -6.6%
S=C(NCCc1ccccc1)Nc1ccccn1 | -24.0% | -12.9% | ? | -13.4% | -4.8% | -0.5%
Cc1cncn1CCc1nc2c3ccccc3nc(SCC(=O)Nc3cccc(Cl)c3)n2n1 | 11.2µM*! | -7.2% | 29.9% | ? | 19.1% | -19.0%
CC1=NOC(=O)/C1=C/c1ccc(O)c(Br)c1 | 56.2µM* | ? | 1.8% | -22.7% | ? | .
O=CN/N=C/c1c(O)ccc2ccccc12 | -0.9% | -12.4% | 54.2% | -5.8% | 19.8% | -12.5%
OCCN(Cc1ccccc1)CC1CCCCC1 | ? | 1.5% | 14.2% | 22.4µM* | -4.2% | .
COc1ccc(N2CCN(C(=O)Cn3cnc4nc5c(cc4c3=O)CCCC5)CC2)cc1 | -19.3% | . | 19.6%[57 µM] | 1.3% | 6.7% | .
Cc1cc(C)c2sc(N3CCN(C(=O)c4ccc(N(C)C)cc4)CC3)nc2c1 | 20µM* | . | ? | 39.8µM* | 6.6% | .

Assay outcomes deposited in PubChem by National Center for Advancing Translational Sciences (NCATS).
